Reference: PubChem BioAssay AID2018 (Sanford-Burnham Center for Chemical Genomics, 2009)
The whole screen tested about 1,200 compounds, of which about 600 (50%) were called active. The set was probably picked from earlier hits. The list shows a part of the results. Entries with a potency or affinity are not part of this list. Unmarked numbers belong to inactive results. Cut-off read from the data, not from the text of the source: active = inhibition above about 42%; inactive = the rest.

The molecules below were run against SUMO-conjugating enzyme UBC9 (Homo sapiens) (UniProt P63279) (assay: SUMOylation inhibitor hit validation, confirmation, SUMOylation inhibitor project, biochemical, AlphaScreen (AID 2018)). Conditions: AlphaScreen in vitro SUMOylation assay; at 35 µM; hits give high values.
Sequence of SUMO-conjugating enzyme UBC9 (Homo sapiens) (P63279 whole entry, looked up): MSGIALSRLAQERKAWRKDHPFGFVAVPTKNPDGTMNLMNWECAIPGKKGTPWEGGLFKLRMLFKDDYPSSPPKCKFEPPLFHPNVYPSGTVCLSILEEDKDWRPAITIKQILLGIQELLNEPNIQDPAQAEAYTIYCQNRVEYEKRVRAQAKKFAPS

SMILES	inhibition
CCOC(=O)C1CCCN(c2cc(NCCCO)c([N+](=O)[O-])c3nonc23)C1 (stereo not given)	-6.6%
Cc1sc2nc3ccc(NCc4ccco4)nn3c(=O)c2c1C	0.9%
COCCn1c(-c2ccco2)nc2nc3ccccc3nc21	19.2%
O=C(O)CCCN1C(=O)/C(=C/C=C/c2ccco2)SC1=S	100% (active)
Fc1ccc(-c2nc3cnccn3c2NC2CCCC2)cc1	-43.2%
COc1ccccc1CCn1c(N)c(C#N)c2nc3ccccc3nc21	22.4%
COc1ccc2cc3c(N)nn(C(=O)Cc4ccc(Cl)cc4)c3nc2c1	19.7%
CCOC(=O)N1CCN(C(=O)c2cccn3c(=O)c4cc(Cl)ccc4nc23)CC1	11%
CC(=O)c1cccc(NC(=S)Nc2cccc3ccccc23)c1	-7.4%
CC(=O)c1ccc(NC(=S)Nc2cccc3ccccc23)cc1	7.1%
Cc1ccc(S(=O)(=O)N2CCCCC2)cc1NC(=O)COC(=O)c1c(F)cccc1F	-6.2%
COc1ccc(OC)c(/C=N/NC(=O)CCc2ccc(O)c(O)c2)c1	18.5%
Oc1c(C=Nc2cccc3nsnc23)ccc2ccccc12	98% (active)
COc1ccc(OC)c(S(=O)(=O)NCCc2cn3ccsc3n2)c1	44.5% (active)
Cc1ccc(S(=O)(=O)NNC(=O)Nc2cccc3ccccc23)cc1	9.6%
Cc1oc2c(c(C)cc3oc(=O)c(CC(=O)NCC(=O)NCC(=O)O)c(C)c32)c1C	-1.1%
CN1C(=O)c2cccc3c(S(=O)(=O)NCCc4ccccc4)ccc1c23	-13%
Cc1ccc(-n2nc(C)c3c2OC(N)=C(C#N)C3c2ccc(C)o2)cc1 (stereo not given)	81.4% (active)
CN(C)/C=C1\Oc2ccc3ccccc3c2C1=O	-1.5%
COC(=O)c1ccccc1NC1=C/C(=N\S(=O)(=O)c2cccs2)c2ccccc2C1=O	102% (active)
NC(=O)CC(NC(=O)Cc1ccc(Br)cc1)c1ccc(NCCOc2ccccc2)c([N+](=O)[O-])c1 (stereo not given)	10.7%
COc1ccc(/C=C2/C(=O)N(c3ccccc3)N=C2C)cc1OC	38.1%
Cc1ccc(/C=C2\SC(=S)N(c3cccnc3)C2=O)o1	33.6%
CCCNC(=O)c1ccc2c(=O)c(O)c(-c3ccsc3)[nH]c2c1	16.3%
Cc1cccc(-c2n[nH]c(=S)n2/N=C/C=C/c2ccco2)c1	37.5%
COc1cc(C)c2c(c1C=O)Oc1c(c(C)c(O)c3c1C(O)OC3=O)OC2=O (stereo not given)	95% (active)
O=C(NC1(O)C(=O)c2ccccc2C1=O)c1ccc(C(F)(F)F)cc1	101% (active)

SMILES	inhibition
Cc1ccc(-c2nn(-c3ccccc3)cc2/C=C2\SC(=S)N(CCCCCC(=O)O)C2=O)o1	74.8% (active)
C=CCNc1nc(NCc2ccccc2)c(C#N)c2c1CN(C)CC2	36.6%
O=[N+]([O-])c1cc(CN2CCN(c3cccc(C(F)(F)F)c3)CC2)c2cccnc2c1O	64.3% (active)
CC1(OC(=O)c2cccs2)C(=O)C=C2C=C3CCCN3C=C2C1=O (stereo not given)	83.7% (active)
CCOC(=O)c1c(C)oc2c1C(=O)c1ccccc1C2=O	47.8% (active)
Cc1c(CC(=O)N2CCN(C(=O)C3COc4ccccc4O3)CC2)c(=O)oc2c(C)c(O)ccc12 (stereo not given)	17.7%
COc1ccc(CN2C(=O)Cc3c2nc(N)c2c(N)nc(N4CCOCC4)c(C#N)c32)cc1	11%
CN(C)c1cc(Nc2cccc(O)c2)c([N+](=O)[O-])c2nonc12	43.3% (active)
COc1cccc(CNc2cccc3cccnc23)c1O	43.5% (active)
CN(C)/C=N/c1nc2nccc(-c3cccc(Cl)c3)n2n1	-11.7%
CCOc1cc2c(C#N)c(N3CCCCC3)nc(N)c2c(N)n1	101% (active)
COc1ccc(OC)c2c1C(=O)c1ccccc1C2=O	44% (active)
S=C(Nc1ccc2nsnc2c1)N1CCCCCC1	28.1%
Cc1cc2c(NC(=O)Nc3ccc(F)cc3)cccc2nn1	10.5%
CC(C)Cn1c(N)c(C(=O)NCC2CCCO2)c2nc3ccccc3nc21 (stereo not given)	0%
CCN(C(=S)Nc1cc(S(=O)(=O)N2CCOCC2)ccc1Cl)c1cccc2ccccc12	11.1%
COc1ccc(N2C3=C(CC4=C2CCCC4=O)C(=O)CCC3)cc1	19.3%
C=CCc1cccc(/C=N/NC(=O)CNc2cccc3ccccc23)c1O	25.1%
Cc1ccc2cc(C(c3nnnn3C(C)(C)C)N3CCCCCC3)c(=O)[nH]c2c1 (stereo not given)	0.1%
O=C(Nc1cccc2cccc(NC(=O)c3ccco3)c12)c1ccco1	36.3%
CN1CCc2cc3c(c4c2[C@H]1[C@H](O)c1ccccc1-4)OCO3	74% (active)
Cc1ccccc1S(=O)(=O)Nc1nc2ccccc2nc1N1CCc2ccccc2C1	-43.2%
Cc1ccc(NC(=O)CN2C(=O)S/C(=C/c3ccc(-c4cc(C(=O)O)ccc4C)o3)C2=O)cc1C	101% (active)
Cc1nc2ccccc2c(=O)n1/N=C/c1ccc(O)c(O)c1O	81.7% (active)
Cc1[nH]n(-c2ccccc2)c(=O)c1C(C[N+](=O)[O-])c1ccc(Br)cc1 (stereo not given)	101% (active)
Fc1ccc(NC(=S)Nc2cccc3ccccc23)cc1F	-4.6%
Cc1ccc(Cn2nnnc2CN2CCC(NC(=O)C(C)(C)C)CC2)cc1	-8.9%

SMILES	inhibition
O=C(Nc1ccccc1-c1nc2ccccc2s1)c1cccnc1Cl	18.7%
COc1ccc2nc(NC(=O)CCc3ccc(OC)c(OC)c3)sc2c1	-27%
Fc1ccc(NC(=S)Nc2ccc3nccnc3c2)cc1	25%
CC1=NN(c2ccc(Cl)cc2)C(=O)C1C(c1ccccc1O)c1c(C)[nH]n(-c2ccc(Cl)cc2)c1=O (stereo not given)	82.4% (active)
O=C(CNc1cccc2ccccc12)N/N=C/c1ccc(OC(=O)/C=C/c2ccco2)cc1	3.4%
CCOC(=O)c1c(-c2ccccc2)oc2ccc(OC(C)C(=O)O)cc12 (stereo not given)	-14%
Cc1ccc(Sc2cc(NCCCO)c([N+](=O)[O-])c3nonc23)cc1	35.8%
Cc1cccc(S(=O)(=O)C(C#N)c2nc3ccccc3nc2N2CCCC2)c1 (stereo not given)	28.3%
CC(C)N1CCC2(CC1)C(C#N)=C(N)NC(S)=C2C#N	26%
COc1ccc(-c2ccnc3nc(/N=C/N(C)C)nn23)cc1	-8.3%
Cc1cccc(S(=O)(=O)C(C#N)c2nc3ccccc3nc2N2CC(C)OC(C)C2)c1 (stereo not given)	3.9%
O=C(NN1C(=O)CSC1=S)C(=O)NN1C(=O)CSC1=S	102% (active)
COC12NC(=O)N(C)C1(OC)C(=O)N(C)C(=O)N2C (stereo not given)	-6.8%
Cc1ccc2[nH]c3c(c2c1)CN(C(=O)CN1CCN(c2cccc(C)c2C)CC1)CC3	41.7%
CC1=NN(c2ccccc2)C(=O)/C1=C\c1cn(CCC#N)nc1-c1ccc(Cl)cc1	60.8% (active)
COc1cc(/C=C2\C(=O)N(CCC#N)N=C2C)c(Br)cc1OC(C)C	-16.2%
COc1ccc(NC(=S)Nc2ccc3nsnc3c2)cc1	101% (active)
CCOC(=O)N1CCC(c2cc(=O)n(-c3ccccc3)[nH]2)CC1	16.1%
O=S(=O)(Nc1cc2nc3ccccc3nc2n1Cc1ccccc1)c1ccc(Cl)cc1	102% (active)
COCCCNC(=O)c1cccn2c(=O)c3cc4ccccc4cc3nc12	16.5%
COc1cccc(Cn2cccc(NC(=O)Nc3ccccc3C)c2=O)c1	31.1%
O=C(CNc1cccc2ccccc12)N/N=C/c1ccc([N+](=O)[O-])o1	37.5%
CCOc1ccc(C(Nc2cccnc2)c2cc(Cl)c3cccnc3c2O)cc1 (stereo not given)	-212%
Cc1cccn2c(=O)c3cc(S(=O)(=O)c4ccc(F)cc4)c(=N)n(Cc4ccco4)c3nc12	7.6%
CCN1C(=O)N(CC)c2cccc3cccc1c23	10.6%
COc1ccc(NC(=S)Nc2cccc3ccccc23)cc1OC	10.7%
O=C(Cc1ccccc1)Nc1nnc(-c2ccco2)s1	11.3%

SMILES	inhibition
Fc1ccc(NC(=S)Nc2cccc3ccccc23)cc1	-2.8%
Cc1cc(-c2csc(NC(=O)c3ccc(C#N)cc3)n2)c(C)n1Cc1ccco1	21.4%
Cc1ccc(C)c(S(=O)(=O)C(C#N)c2nc3ccccc3nc2N2CCCC2)c1 (stereo not given)	44.3% (active)
O=[N+]([O-])c1cc2c(cc1CN1CCN(CCOCCO)CC1)OCO2	12.3%
Cc1nnc(Sc2cc(NCCCO)c([N+](=O)[O-])c3nonc23)s1	21.7%
Cc1ccc(-c2cc(-c3ccccc3O)nc(N/N=C/c3cccnc3)n2)cc1	23%
Cc1cc(C)cc(Oc2coc3c(CN(C)C)c(O)ccc3c2=O)c1	10.6%
COc1ccccc1C1Nc2cccc3cccc(c23)N1	77.6% (active)
Oc1ccc(C=Nc2cccc3ccccc23)c(O)c1	42.8% (active)
COc1c(C)oc2cc(O)ccc2c1=O	3.3%
O=C(NCc1ccco1)Nc1ccc2snnc2c1	11%
O=C(NCc1ccc(F)cc1)C(=O)c1cn(CC(=O)N2CCCC2)c2ccccc12	11.6%
C=CCN(CC=C)C(=S)Nc1ccc2nsnc2c1	23.6%
Nc1c(Cl)cc(NC(=O)c2ccccc2C(=O)O)cc1Br	8%
NC1=NC(c2ccc(Cl)cc2)N(c2ccc(S(N)(=O)=O)cc2)C(N)=N1 (stereo not given)	25.2%
S=c1[nH]nc(-c2cc(-c3ccco3)[nH]n2)n1-c1cccc2ccccc12	46.9% (active)
COc1ccc2ccc3c(c2c1)N=C[C@]1(O3)N(C)c2ccccc2C1(C)C	27.7%
O=C(Nc1cccnc1)c1cc2cc(Br)ccc2oc1=O	34.9%
N#Cc1ccc(-c2csc(NC(=O)/C=C/c3cccs3)n2)cc1	3.9%
O=C(Cc1cc(=O)[nH][nH]1)N/N=C/c1cccc2ccccc12	47.2% (active)
CC(=O)Nc1ccc(-c2cn3cccnc3n2)cc1	5.9%
COC1=C(Nc2ccccc2OC)C(=O)c2ccccc2C1=O	96.4% (active)
CCc1cc2c(=O)c(Oc3ccccc3F)c(C)oc2c(CN(C)C)c1O	-4.3%
O=C1C(=O)c2ccccc2C(O)=C1CCCCl	102% (active)
